# Measured values taken from PubChem BioAssay AID504329 (Southern Research Specialized Biocontainment Screening …, 2011).
# The campaign covered roughly 340,000 compounds. About 1,000 (0.29%) were called active. These entries were drawn from the full list. Entries with a potency or affinity are not part of this list. Values without a mark were called inactive. Rule as the data show it: inconclusive = inhibition above about 27% without an active follow-up result; inactive = below that.
# Assay: H1N1 influenza NS1A inhibitors, functional cell based assay (AID 504329)
# Settings: percent inhibition, at 12.5 µM, active compounds read high
row,Compound,inhibition
1,COc1cccc2cc(CC(=O)c3ccccc3)c(=O)oc12,-8.03%
2,COc1ccc(-c2oc(=O)c3cc(OC)c(OC)cc3c2C#CCCCO)cc1,6.01%
3,COc1ccc(CCNC(=O)CCCCCN2C(=O)c3ccccc3C2=O)cc1OC,-8.38%
4,Cc1cc(OCC(=O)NCc2ccncc2)c2c3c(c(=O)oc2c1)CCCC3,-0.56%
5,NC(=O)C1CCCc2c1n(Cc1ccccc1)c1ccccc21 (configuration not stated),1.35%
6,CN(c1ccc(OCC(=O)OCC(=O)Nc2ccc(OC(F)F)cc2)cc1)S(=O)(=O)c1cccs1,-3.07%
7,Cn1c(C(=O)NCCCN2CCN(c3ccccc3F)CC2)cc2c(=O)n(C)c3ccccc3c21,2.56%
8,C/C(=N/NC(=O)c1ccccn1)c1ccncc1,19.9%
9,Cc1sc2ncnc(Nc3ccccc3)c2c1C,1.18%
10,C/C(=N\Nc1ccc(Cl)cc1)c1ccccn1,-19.3%
11,O=C(N/N=C(\c1ccccc1)c1ccccn1)c1ccccc1Cl,7.83%
12,C/C(=N\Nc1ncc(Cl)cc1Cl)c1ccc(C#N)cc1,-7.31%
13,Cc1sc2ncnc(N/N=C/c3ccccc3O)c2c1C,12.5%
14,C/C(=N/NC(=O)c1ccncc1)c1c[nH]c2ccccc12,3.5%
15,C/C(=N/NC(=O)c1ccccn1)c1c[nH]c2ccccc12,9.32%
16,Nc1cc(N)nc(SCC(=O)NCc2ccco2)n1,0.81%
17,CN(C(=O)Oc1ccc([N+](=O)[O-])cc1)c1ccccc1,5.58%
18,COCCn1c(=O)[nH]c2cc(C(=O)N3CCN(c4cccc(C(F)(F)F)c4)CC3)ccc2c1=O,4.36%
19,O=C1NC2NC(=O)N(C(Cc3ccccc3)C(=O)O)C2N1 (configuration not stated),7.19%

row,Compound,inhibition
1,COc1ccc(C(=O)COC(=O)c2ccccn2)cc1OC,2.06%
2,O=C(COC(=O)c1ccccn1)c1ccc(Br)cc1,13.3%
3,C/C(=N\Nc1ccc(Cl)c(C(=O)O)c1)c1ccccn1,-11.6%
4,Clc1ccccc1N=Nc1ccccn1,2.66%
5,O=C1CC(=C(c2ccccc2)c2ccccc2)C(=O)N1CCCCN1CCN(c2ccccc2)CC1,0.53%
6,COc1cc(/C=C/C(=O)Nc2cccc(S(=O)(=O)N3CCOCC3)c2)ccc1OCC#N,-0.73%
7,CN(C(=O)CN1C(=O)c2cc(Cl)c(Cl)cc2C1=O)C1CCS(=O)(=O)C1 (configuration not stated),-4.84%
8,Cn1nc([N+](=O)[O-])c(C(C#N)c2ccccn2)c(Cl)c1=O (configuration not stated),7.2%
9,Cn1nc([N+](=O)[O-])c(C(C#N)c2nc3ccccc3n2C)c(Cl)c1=O (configuration not stated),3.66%
10,CCCn1nc([N+](=O)[O-])c(C(C#N)c2nc3ccccc3o2)c(Cl)c1=O (configuration not stated),17.6%
11,CCn1nc([N+](=O)[O-])c(C(C#N)c2nc3ccccc3n2C)c(Cl)c1=O (configuration not stated),0.82%
12,Cc1cc(C)cc(NC(=O)C(OC(=O)c2sccc2C)c2ccccc2)c1 (configuration not stated),-3.16%
13,COc1ccc(S(=O)(=O)N2CCCC2C(=O)NCc2ccccc2Cl)cc1 (configuration not stated),-6.48%
14,CC1(C)CC(=O)C2=C(C1)OC(=O)CC2c1cccs1 (configuration not stated),-6.75%
15,CCN(CC)S(=O)(=O)c1ccc(Cl)c(NC(=O)COC(=O)c2c(C)noc2C)c1,-8.29%
16,COc1ccc2nc(SC(C)C(=O)NCC(=O)Nc3ccc(F)c(F)c3F)[nH]c2c1 (configuration not stated),-9.36%
17,C/C(=N\NC(=O)CN1CCN(Cc2ccccc2)CC1)c1cccs1,0.29%
18,O=C(CNC(=O)c1ccccc1F)OCCCOC(=O)CNC(=O)c1ccccc1F,-5.51%
19,NC(=O)COC(=O)/C=C/c1ccc(S(=O)(=O)N2CCCCCC2)cc1,5.4%

row,Compound,inhibition
1,C[C@H]1CCC[C@]2(O[C@H](CCO)C[C@@H](O)[C@@H]2O)O1,-6.34%
2,Cc1nc(C(F)(F)F)c(C(=O)NC(=O)Nc2ccccc2)s1,-2.55%
3,Cc1nc(C(F)(F)F)c(C(=O)N/N=C(\N)c2cccnc2)s1,-4.6%
4,COc1ccccc1Oc1ncnc2c1cnn2-c1ccccc1,-2.97%
5,CCOC(=O)N1CCc2c(sc(NC(=O)C3COc4ccccc4O3)c2C(N)=O)C1 (configuration not stated),-11.4%
6,C#CCOCCOCCOCCNc1nc(N2CCN(C(=O)CCCCCCCCCCNC(=O)[C@H]([C@@H](C)CC)n3cc(CCCCN=C(N)N)nn3)CC2)nc(N2CCN(C(=O)CCCCCCCCCCNC(=O)[C@H](CO)n3cc(CCCSC)nn3)CC2)n1,-16.7%
7,C#CCOCCOCCOCCNc1nc(N2CCN(C(=O)CCCCCCCCCCNC(=O)[C@H]([C@@H](C)CC)n3cc(CCCCCN)nn3)CC2)nc(N2CCN(C(=O)CCCCCCCCCCNC(=O)[C@H](CO)n3cc(CCCCCN)nn3)CC2)n1,22.1%
8,O=C(COC(=O)c1ccc2ncsc2c1)NC(=O)c1ccccc1,-8.75%
9,N#CC(c1ccccc1)c1cnccn1 (configuration not stated),-11%
10,COc1ccccc1N/N=C/c1c(CO)cnc(C)c1O,2.27%
11,Oc1ccc(/C=N/Nc2ccc(C(F)(F)F)cn2)cc1,13.7%
12,COc1cc(/C=N/Nc2ccc(C(F)(F)F)cn2)cc(OC)c1O,-10.9%
13,Cc1ncc(CO)c(/C=N/NC(=S)Nc2ccc(C(C)C)cc2)c1O,11.8%
14,Cc1ncc(CO)c(/C=N/Nc2cccc(Cl)n2)c1O,-2.98%
15,Cc1ncc(CO)c(/C=N/NC(=S)Nc2ccc(Cl)c(Cl)c2)c1O,2.53%
16,COc1ccccc1N(C(=O)c1ccco1)C(C(=O)NC1CCCCC1)c1cc(OC)c(OC)c(OC)c1 (configuration not stated),7.04%
17,CC(C)=C1C2CCC1C1C(=O)N(NC(=O)COc3ccc(C(C)(C)C)cc3)C(=O)C21 (configuration not stated),4.52%
18,Cc1ccc(-c2nnn(CCOc3cccc(Br)c3)n2)cc1,-6.07%
19,c1ccc2nc3[nH]cnc3nc2c1,1.88%
